Assay outcomes deposited in PubChem BioAssay by National Center for Advancing Translational Sciences (NCATS).
TDP-43 yeast inh: rescues yeast growth from TDP-43 toxicity; TDP-43 expressing yeast growth rescue, BacTiter-Glo, 24 h; Potency, µM (doses to about 46.1 µM), actives largely listed as activators; hit rate 1.8% among 410,000; AID 652104; note: nearly all actives have a fitted effect of over 50% in size
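Galactose-induced TDP-43 yeast, OD600=0.02, compound pinned; 24 hr, 30 deg C; BacTiter-Glo luminescence for growth. Inhibitors of TDP-43 toxicity read as activators.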
Abeta yeast res: compounds reversing amyloid beta toxicity in yeast. hit rate 0.063% among 410,000. Potency, µM (top dose mostly 46.1 µM), most hits filed as activators. yeast expressing A-beta42, growth rescue, OD600, 48 h; response scale: 0% DMSO, 100% iron-clioquinol control; note: nearly all actives have a fitted effect of over 55% in size
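Yeast growth medium received pinned compounds, then yeast cells expressing toxic A-beta were added; plates incubated at 30 C for 48 hr. Growth read as absorbance at 600 nm, normalized to DMSO and equimolar FeCl3 plus clioquinol controls.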
aSyn rescue: inhibitors of alpha-synuclein toxicity in yeast; Yeast expressing alpha-synuclein, growth rescue, BacTiter-Glo, 24 h; Potency, µM (highest dose often 46.1 µM), most hits filed as activators; hit rate 0.14% among 370,000; note: nearly all actives have a fitted effect of over 65% in size
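Galactose-induced alpha-syn yeast (OD600=0.02, raffinose-pregrown) + pinned cpd, 24 hr, 30 deg C; growth by BacTiter-Glo luminescence. Growth restoration scores as activation.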
FUS yeast rescue: FUS proteinopathy suppression in yeast; AID 1347120; S. cerevisiae FUS-expressing, growth rescue, OD600, 24 h; Potency, µM (highest dose often 76.6 µM), actives largely listed as activators; hit rate 0.24% among 390,000; note: nearly all actives have a fitted effect of over 55% in size
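Restored growth of FUS-toxic S. cerevisiae, read as 600 nm absorbance after 24 h at 30C in galactose medium (starting OD 0.005). Controls CP55940 and DMSO.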
pAkt inh: Akt phosphorylation inhibition; activity change, % for hits at 50 µM; Neuro2A IGF-stimulated pAkt S473 HTRF, 20 min; stronger effect = lower value; hit rate 0.32% among 360,000; in the data active = activity change below about -80%; inconclusive = mostly about -51% to -80%
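Single-point screen (50 µM final compound) in Neuro2A cells stimulated 20 min with 6 nM IGF at 37 deg C. After lysis, Ser473-phosphorylated Akt read by HTRF (ex 330 nm, em 615/665 nm) as the 665/615 ratio.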
Each line names hits and unclear results; the compound was inactive in the other large screens. In the library only some 2.3% were active in any assay of this set; here they are far more common. Unless noted, calls come from the whole dose curve; as a rule, active = well fitted curve in the direction sought with a large enough effect; inconclusive = small, poorly fitted or top-dose-only effect, or another doubt; inactive = no such curve, though single readings can be large; an effect the other way counts as inactive or inconclusive.

O=C1CC(c2ccc(F)cc2)CC2=C1C=Nc1ccccc1N2 (configuration not stated)	TDP-43 yeast inh 22.4µM
Cc1cccc(-n2cc(-c3ccccc3)c3c(NC4CCCC4)ncnc32)c1	TDP-43 yeast inh 20µM (no result: aSyn rescue, pAkt inh)
CC(C)(C)c1ccc(C(=O)N2CCC2(C)C(=O)Nc2cccc3ccccc23)cc1 (configuration not stated)	FUS yeast rescue inconclusive
Cc1ccc(Cl)cc1N1CCN(C(=O)c2cn(C)c3ccc(S(=O)(=O)N4CCC(C)CC4)cc3c2=O)CC1	none (no result: aSyn rescue, pAkt inh)
COC(=O)[C@]12C[C@H](CC(=O)NCCc3ccccc3OC)C(=O)N(Cc3cccc4ccccc34)C1=C[C@H](COCc1ccccc1)O[C@@H]2C	FUS yeast rescue 15.8µM (no result: TDP-43 yeast inh, Abeta yeast res, aSyn rescue, pAkt inh)
CCOC(=O)C1=C(Cc2ccc(OC)cc2)C(=O)c2ccccc2C1=O	TDP-43 yeast inh 13µM
CC(C)(C)c1ccc(C(=O)Nc2cc(-c3nc4ccccc4o3)ccc2Cl)cc1	none (no result: aSyn rescue, pAkt inh)
CC(=O)N1CCCc2cc(S(=O)(=O)N3CCCC(C(=O)N4CCN(c5ccccc5)CC4)C3)ccc21 (configuration not stated)	none
COc1ccc(OCC(=O)N2CCN(c3nnc(-c4ccc(C)cc4)c4ccccc34)CC2)cc1	TDP-43 yeast inh 22.4µM
Cc1cccc(C)c1NC(=O)CCCSc1nnc(-c2ccco2)o1	TDP-43 yeast inh inconclusive, pAkt inh -111%
COc1ccc(-c2cc(C(F)(F)F)nc(S(C)(=O)=O)n2)cc1	TDP-43 yeast inh 12.6µM, pAkt inh -97.9%
Cc1ccccc1S(=O)(=O)N1[C@@H](c2ccccc2)C(C(=O)O)=CC[C@H]1c1ccc(Cl)cc1	TDP-43 yeast inh inconclusive
CC1CCCC(C)N1C(=O)CSc1nc2ccccc2s1 (configuration not stated)	TDP-43 yeast inh 7.9µM (no result: aSyn rescue, pAkt inh)
COC(=O)[C@]12C[C@H](CC(=O)NCCC(C)C)C(=O)N(Cc3cccc4ccccc34)C1=C[C@H](C(C)(C)C)O[C@@H]2C	FUS yeast rescue 22µM (no result: TDP-43 yeast inh, Abeta yeast res, aSyn rescue, pAkt inh)
Cc1cccc(-c2nc3nc(C)cc(N4CCN(c5ccccc5)CC4)n3n2)c1	TDP-43 yeast inh inconclusive (no result: aSyn rescue, pAkt inh)
COc1ccc(N2CCC(CNC(=S)Nc3cc(C)ccc3C)C2)cc1 (configuration not stated)	TDP-43 yeast inh 14.1µM, Abeta yeast res inconclusive, aSyn rescue inconclusive
Cc1cccc(-n2c(=O)c3c(c4cc(C)ccc4n3C)n(CC(=O)NCCC3=CCCCC3)c2=O)c1	none (no result: aSyn rescue, pAkt inh)
c1ccc(N2CCN(c3ncnc4sc5c(c34)CCC5)CC2)cc1	none
CCOc1ccc2oc(=O)cc(CN3CCN(c4ccc(OC)cc4)CC3)c2c1	none (no result: aSyn rescue, pAkt inh)
Cc1cc(C)c(NC(=O)COCc2cc(-c3cccs3)on2)c(C)c1	TDP-43 yeast inh inconclusive (no result: aSyn rescue, pAkt inh)
Cc1oc(-c2ccc(F)cc2)cc1-c1nn2c(-c3ccoc3C)nnc2s1	pAkt inh -108.8%
Cc1cccc(C(=O)Nc2ccccc2OCc2cc(=O)n3cc(C)ccc3n2)c1	none (no result: aSyn rescue, pAkt inh)
Cc1ccc2[nH]c(-c3cccc(F)c3)cc(=O)c2c1	none
Clc1ncccc1OCc1ccccc1	TDP-43 yeast inh 13µM
O=C(NCc1ccc(C(F)(F)F)cc1)c1ccc(-c2cccnc2)c2ccoc12	TDP-43 yeast inh 13µM, FUS yeast rescue inconclusive
O=S(=O)(N=C(NS(=O)(=O)c1ccc(Cl)cc1)c1ccccc1)c1ccc(Cl)cc1	TDP-43 yeast inh 11.2µM
CCN1CCN(C(=O)CS(=O)(=O)Cc2nc(-c3ccccc3C)oc2C)CC1	none
CCC1=Nc2cc(C(=O)NCc3ccco3)ccc2Sc2ccccc21	TDP-43 yeast inh inconclusive
COc1ccc(-c2cc(C(F)(F)F)nc(-n3cc(Cl)cn3)n2)cc1	TDP-43 yeast inh 11.2µM, FUS yeast rescue inconclusive
COC(=O)[C@]12C[C@H](CC(=O)NCc3cccc4ccccc34)C(=O)N(CCc3ccc(OC)c(OC)c3)C1=C[C@H](C(C)C)O[C@@H]2C1CC1	FUS yeast rescue 13µM (no result: TDP-43 yeast inh, Abeta yeast res, aSyn rescue, pAkt inh)
O=C1CC(c2ccccc2)CC2=C1C=Nc1ccccc1N2 (configuration not stated)	none
C=C(C)COc1ccc(-c2ncncc2-c2ccc(Br)cc2)c(O)c1	none
CC(=O)Oc1ccccc1-c1nc(/C=C/c2ccccc2)no1	TDP-43 yeast inh 18µM
